Active and inactive are the calls of the source.
Legend:
[1] = binders of probe aFSTL3 on microarray, primary screen, stem cell growth factor project, biochemical, small-molecule microarray, fluorescence 635/667 (AID 1064); details: higher = more signal;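 further: measures binding of the biotinylated anti-FSTL3 antibody to printed compounds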
[2] = binders from COS7 lysate, DM2A8 probe, primary screen, torsin A project, cell lysate, small-molecule microarray, fluorescence 635/667 (AID 1065); details: higher = more signal, COS7 lysate expressing mutant human TOR1A
[3] = binders of probe aFGF2 on microarray, primary screen, stem cell growth factor project, biochemical, small-molecule microarray, fluorescence 635/667 (AID 1067); details: higher = more signal;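 further: measures binding of biotinylated aFGF2 protein to printed compounds on slides; z-score merges feature fluorescence and signal-to-noise across triplicate slides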
[4] = binders of probe aFGF10 on microarray, primary screen, stem cell growth factor project, biochemical, small-molecule microarray, fluorescence 635/667 (AID 1071); details: higher = more signal;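 further: score merges 667 nm spot intensity and signal to noise from triplicate slides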
[5] = molecular target: Neurogenic locus notch homolog protein 2 (Homo sapiens) (UniProt Q04721); experiment: Notch2 binders on small-molecule microarrays, primary screen, biochemical, small-molecule microarray, 635 nm fluorescence, stem cell growth factors (AID 1073); details: Notch2 binding, higher = more signal
[6] = molecular target: Pro-neuregulin-1, membrane-bound isoform (Homo sapiens) (UniProt Q02297); experiment: NRG1 binders on small-molecule microarrays, primary screen, psychiatric disease protein project, biochemical, small-molecule microarray, fluorescence 635/667 (AID 1075); details: NRG1 binding, 635 nm fluorescence, higher = more signal;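 further: score combines 667 nm spot fluorescence with signal to noise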
[7] = system: Neuregulin-1 EGF-like domain; experiment: binders of neuregulin-1 EGF-like domain, primary screen, biochemical, small-molecule microarray, 635 nm fluorescence (AID 1081); details: small-molecule microarray binding, higher = more signal;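 further: binding of the protein to compounds printed on small-molecule microarray slides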
[8] = FRG1 promoter luciferase signal modulators, primary screen, FRG1 inhibition for FSHD, cell-based, C2C12 myotubes, firefly/Renilla luciferase, luminescence (AID 1084); details: higher = more signal, called active from +8 up or from −8 down
[9] = binders of probe aFST on microarray, primary screen, stem cell growth factor project, biochemical, small-molecule microarray, fluorescence 635/667 (AID 1086); details: higher = more signal;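 further: score merges 667 nm fluorescence with signal-to-noise of each printed compound spot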
[10] = binders of probe aHhip on microarray, primary screen, stem cell growth factor project, biochemical, small-molecule microarray, fluorescence 635/667 (AID 1087); details: higher = more signal;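 further: score merges spot fluorescence at 667nm with spot signal to noise ratio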
[11] = system: PRMT1 (protein arginine N-methyltransferase 1); experiment: PRMT1 binders on small-molecule microarrays, primary screen, biochemical, small-molecule microarray, 635 nm fluorescence (AID 1088); details: small-molecule microarray binding, higher = more signal;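 further: binding of Prmt1 protein to compounds spotted on small-molecule microarray slides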
[12] = yeast growth modulation, basal conditions, primary screen, YJM789 clinical isolate, OD600, 24 h (AID 1089);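 further: growth of clinical yeast isolate S. cerevisiae YJM 789 seeded 1000 cells per well; test concentration not given here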; details: S. cerevisiae YJM789 growth, higher = more signal, called active from +8 up or from −8 down
[13] = fission yeast growth modulation, primary screen, strain 972, OD600, 24 h, no modulator (AID 1090);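 further: basal condition with compound alone and no growth modifier present; test concentration not given here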; details: S. pombe 972 growth, higher = more signal, called active from +8 up or from −8 down
[14] = S. cerevisiae growth modulation with rapamycin, primary screen, strain BY4716, OD600, 96 h (AID 1091); details: higher = more signal, called active from +8 up or from −8 down; further: test concentration not given here
[15] = molecular target: Torsin-1A-interacting protein 2 (Homo sapiens) (UniProt Q8NFQ8); experiment: LULL1 binders on small-molecule microarray, primary screen, cell lysate, human LULL1 lysate, 635/667 nm fluorescence (AID 1092); details: hLULL1 lysate binding, 635 nm fluorescence, higher = more signal;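 further: probe is lysate of COS7 cells overexpressing human LULL1; score merges per-feature 667 nm fluorescence with signal-to-noise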
[16] = E. coli growth modulation, two-sided OD650, primary screen, E. coli filamentation project, strain DRC41, 24 h (AID 1093); details: OD650, 24 h, higher = more signal, called active from +8 up or from −8 down;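 further: MC1000 strain lacking acrAB efflux and sulA so SOS filamentation is blocked; test concentration not given here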
[17] = small-molecule microarray binders of probe aLefty2, primary screen, biochemical, biotinylated probe, 635/667 nm fluorescence (AID 1094); details: higher = more signal;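 further: score merges spot fluorescence near 667 nm with spot signal-to-noise ratio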
[18] = system: Noggin (protein binding on small-molecule microarray); experiment: Noggin binders on small-molecule microarray, primary screen, biochemical, 635/667 nm fluorescence (AID 1095); details: 635 nm fluorescence, higher = more signal;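 further: score merges 667 nm feature fluorescence with signal to noise over triplicate slides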
[19] = molecular target: Neurogenic locus notch homolog protein 3 (Homo sapiens) (UniProt Q9UM47); experiment: NOTCH3 binders on small-molecule microarray, primary screen, biochemical, 635/667 nm fluorescence (AID 1096); details: NOTCH3 binding, 635 nm fluorescence, higher = more signal
[20] = small-molecule microarray binders of probe aEGFR, primary screen, biochemical, biotinylated probe, 635/667 nm fluorescence (AID 1097); details: higher = more signal;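 further: probe is a biotinylated anti-EGFR antibody binding compounds printed on slides; score combines fluorescence near 667 nm and signal to noise of each spot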

Chain of Torsin-1A-interacting protein 2 (Homo sapiens) (Q8NFQ8 whole entry, looked up): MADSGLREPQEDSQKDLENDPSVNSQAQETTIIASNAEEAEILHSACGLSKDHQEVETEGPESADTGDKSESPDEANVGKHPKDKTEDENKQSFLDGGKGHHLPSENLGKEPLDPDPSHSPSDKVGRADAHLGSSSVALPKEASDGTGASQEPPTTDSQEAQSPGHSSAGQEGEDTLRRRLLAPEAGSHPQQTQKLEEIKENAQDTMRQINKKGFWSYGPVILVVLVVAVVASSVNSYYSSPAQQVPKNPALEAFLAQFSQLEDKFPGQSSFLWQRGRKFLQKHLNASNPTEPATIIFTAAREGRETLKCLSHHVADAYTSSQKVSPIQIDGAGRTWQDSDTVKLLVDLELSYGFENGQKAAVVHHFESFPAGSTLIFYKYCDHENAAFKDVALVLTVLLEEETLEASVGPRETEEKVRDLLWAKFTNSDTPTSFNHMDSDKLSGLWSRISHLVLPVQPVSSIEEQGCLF
Chain of Neurogenic locus notch homolog protein 2 (Homo sapiens) (Q04721 whole entry, looked up, canonical isoform): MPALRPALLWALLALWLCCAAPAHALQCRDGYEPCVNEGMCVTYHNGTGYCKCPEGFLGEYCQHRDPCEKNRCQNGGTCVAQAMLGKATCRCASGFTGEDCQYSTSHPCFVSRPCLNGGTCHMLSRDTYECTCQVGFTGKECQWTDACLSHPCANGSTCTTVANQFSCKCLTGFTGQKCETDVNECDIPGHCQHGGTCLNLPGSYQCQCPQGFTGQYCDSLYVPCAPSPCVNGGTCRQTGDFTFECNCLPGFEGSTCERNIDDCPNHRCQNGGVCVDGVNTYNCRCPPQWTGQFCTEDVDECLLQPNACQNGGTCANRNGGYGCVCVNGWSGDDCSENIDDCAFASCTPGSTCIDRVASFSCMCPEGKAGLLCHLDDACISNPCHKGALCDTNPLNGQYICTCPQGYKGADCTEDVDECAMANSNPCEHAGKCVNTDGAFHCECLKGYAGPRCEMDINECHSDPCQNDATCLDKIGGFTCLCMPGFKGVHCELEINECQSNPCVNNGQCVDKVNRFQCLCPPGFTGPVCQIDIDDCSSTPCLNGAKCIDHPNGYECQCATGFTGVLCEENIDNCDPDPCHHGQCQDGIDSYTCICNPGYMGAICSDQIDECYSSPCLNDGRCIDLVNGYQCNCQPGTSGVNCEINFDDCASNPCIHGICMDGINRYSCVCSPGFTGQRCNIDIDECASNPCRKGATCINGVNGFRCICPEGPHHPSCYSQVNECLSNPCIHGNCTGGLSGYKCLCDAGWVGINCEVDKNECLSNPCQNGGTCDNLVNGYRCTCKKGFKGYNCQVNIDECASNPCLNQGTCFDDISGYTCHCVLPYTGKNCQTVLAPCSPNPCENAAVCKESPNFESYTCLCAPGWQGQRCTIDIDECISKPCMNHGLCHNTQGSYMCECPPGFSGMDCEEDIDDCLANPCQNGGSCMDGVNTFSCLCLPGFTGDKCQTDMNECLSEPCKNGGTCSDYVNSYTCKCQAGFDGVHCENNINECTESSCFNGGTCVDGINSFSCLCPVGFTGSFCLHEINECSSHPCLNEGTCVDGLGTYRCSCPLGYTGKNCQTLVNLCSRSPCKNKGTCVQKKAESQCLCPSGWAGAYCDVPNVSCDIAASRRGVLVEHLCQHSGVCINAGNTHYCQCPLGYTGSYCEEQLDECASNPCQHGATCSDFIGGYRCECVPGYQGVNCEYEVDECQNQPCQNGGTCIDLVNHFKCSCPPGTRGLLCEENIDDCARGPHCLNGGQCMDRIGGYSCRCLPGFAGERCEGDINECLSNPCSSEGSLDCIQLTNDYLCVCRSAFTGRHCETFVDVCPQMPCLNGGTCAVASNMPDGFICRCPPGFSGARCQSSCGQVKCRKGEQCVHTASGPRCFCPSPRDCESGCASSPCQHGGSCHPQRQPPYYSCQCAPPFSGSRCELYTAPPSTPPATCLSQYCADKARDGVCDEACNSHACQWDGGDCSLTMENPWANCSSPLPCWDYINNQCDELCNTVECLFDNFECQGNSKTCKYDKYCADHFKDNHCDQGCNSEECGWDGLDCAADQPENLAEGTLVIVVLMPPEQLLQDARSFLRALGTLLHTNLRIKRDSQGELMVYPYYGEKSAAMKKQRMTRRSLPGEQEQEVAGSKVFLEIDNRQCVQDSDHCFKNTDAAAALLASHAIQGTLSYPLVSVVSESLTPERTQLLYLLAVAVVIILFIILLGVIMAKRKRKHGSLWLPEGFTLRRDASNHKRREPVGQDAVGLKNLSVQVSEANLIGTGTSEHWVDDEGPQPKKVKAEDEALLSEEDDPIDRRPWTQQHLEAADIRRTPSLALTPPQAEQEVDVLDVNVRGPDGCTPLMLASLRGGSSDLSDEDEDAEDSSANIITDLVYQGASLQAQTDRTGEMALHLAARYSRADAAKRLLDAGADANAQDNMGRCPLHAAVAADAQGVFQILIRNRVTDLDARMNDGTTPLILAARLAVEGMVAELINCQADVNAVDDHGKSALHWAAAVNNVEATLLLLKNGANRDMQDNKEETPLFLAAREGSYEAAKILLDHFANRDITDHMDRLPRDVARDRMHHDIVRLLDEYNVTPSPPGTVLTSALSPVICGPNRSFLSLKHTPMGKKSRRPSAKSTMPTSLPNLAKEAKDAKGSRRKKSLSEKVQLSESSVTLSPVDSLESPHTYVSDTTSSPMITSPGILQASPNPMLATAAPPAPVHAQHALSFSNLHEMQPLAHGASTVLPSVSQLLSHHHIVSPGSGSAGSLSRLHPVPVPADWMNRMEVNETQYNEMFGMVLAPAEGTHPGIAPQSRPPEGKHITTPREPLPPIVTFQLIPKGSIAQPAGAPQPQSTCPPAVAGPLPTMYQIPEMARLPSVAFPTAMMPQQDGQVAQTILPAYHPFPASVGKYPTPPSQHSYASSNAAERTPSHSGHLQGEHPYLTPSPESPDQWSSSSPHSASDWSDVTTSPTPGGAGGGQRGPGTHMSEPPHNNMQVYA
Chain of Pro-neuregulin-1, membrane-bound isoform (Homo sapiens) (Q02297 whole entry, looked up, the tested form may be a part, canonical isoform): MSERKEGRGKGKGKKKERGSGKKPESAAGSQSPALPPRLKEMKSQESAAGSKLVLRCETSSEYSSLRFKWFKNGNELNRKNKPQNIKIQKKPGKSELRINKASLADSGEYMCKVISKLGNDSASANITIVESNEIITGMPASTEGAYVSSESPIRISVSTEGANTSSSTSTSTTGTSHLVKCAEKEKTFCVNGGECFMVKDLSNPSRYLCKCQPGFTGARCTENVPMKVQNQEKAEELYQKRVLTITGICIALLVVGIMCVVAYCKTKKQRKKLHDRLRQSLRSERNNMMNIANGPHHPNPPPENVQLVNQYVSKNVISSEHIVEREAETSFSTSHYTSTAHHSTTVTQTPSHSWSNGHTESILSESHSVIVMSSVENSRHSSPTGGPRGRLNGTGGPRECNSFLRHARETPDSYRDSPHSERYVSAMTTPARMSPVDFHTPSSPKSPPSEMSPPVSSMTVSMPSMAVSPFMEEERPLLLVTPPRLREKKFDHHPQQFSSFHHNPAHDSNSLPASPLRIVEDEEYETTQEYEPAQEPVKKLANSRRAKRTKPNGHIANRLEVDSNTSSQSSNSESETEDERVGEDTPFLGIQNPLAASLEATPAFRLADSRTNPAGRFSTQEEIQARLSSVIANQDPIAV

Compound | composite z-score [1] | composite z-score [2] | composite z-score [3] | composite z-score [4] | composite z-score [5] | composite z-score [6] | composite z-score [7] | z-score [8] | composite z-score [9] | composite z-score [10] | composite z-score [11] | z-score [12] | z-score [13] | z-score [14] | composite z-score [15] | z-score [16] | composite z-score [17] | composite z-score [18] | composite z-score [19] | composite z-score [20]
COc1ccc([Si](C)(C)[C@H]2[C@H](CCO)O[C@@]3(C(=O)N(Cc4ccccc4)c4ccc(NC(=O)[C@H](C)O)cc43)[C@@H]2C)cc1 | -0.0382 | 0.394 | -0.0653 | 1.12 | 0.855 | 0.638 | 1.18 | -3.18 (inactive) | 0.239 | 0.126 | 1.44 | 2.75 (inactive) | 0.215 (inactive) | 5.82 (inactive) | 2.24 | 0.25 (inactive) | 0.0092 | -0.227 | 0.149 | 0.148
COCCCNC(=O)[C@@]1(Cc2ccccc2I)c2ccccc2C(=O)N(Cc2ccccc2C(F)(F)F)[C@H]1c1ccc(CO)cc1 | 0.088 | 0.395 | -0.0232 | -0.283 | -1.01 | 0.988 | 1.05 | -1.78 (inactive) | 0.341 | 0.0826 | 1.4 | -0.784 (inactive) | 0.25 (inactive) | 0.437 (inactive) | 2.47 | -0.627 (inactive) | -0.0654 | -0.473 | 0.03 | -0.291
CC[C@@H](O[Si](C#C[Si](C(C)C)(C(C)C)C(C)C)(C(C)C)C(C)C)c1cn([C@H](CO)Cc2ccccc2)nn1 | -0.48 | 0.111 | -0.187 | 0.686 | 0.929 | 0.0252 | 0.846 | 0.355 (inactive) | 0.547 | -0.0994 | 1.34 | 1.57 (inactive) | 1.22 (inactive) | 0.532 (inactive) | 1.51 | 0.598 (inactive) | -0.232 | 0.715 | 0.907 | -0.0584
C=C(C(=O)CC[C@H](OC(=O)c1ccccc1-c1ccccc1C(=O)O)c1ccc(OCCO)cc1)C(C)C | -0.525 | 0.166 | 0.0033 | 0.13 | 0.214 | 1.76 | 1.26 | 1.72 (inactive) | 0.239 | -0.0994 | 1.51 | -1.2 (inactive) | -0.788 (inactive) | -1.28 (inactive) | 3.04 | 0.438 (inactive) | -0.135 | 0.779 | 0.241 | 0.0675
CC[C@H]1C2=C3C(CC[C@H]4C(OCc5ccc(F)cc5C(F)(F)F)OC[C@](C)([C@@H]34)N(C(=O)OC(C)(C)C)C2)C(COC(C)=O)C1COC(C)=O (stereo not given in full) | -0.187 | -0.25 | 0.0311 | 0.54 | 1.54 | 1 | 1.2 | 1.48 (inactive) | 1.43 | 0.104 | 0.454 | -0.284 (inactive) | 0.387 (inactive) | 1.46 (inactive) | 2.89 | -1.31 (inactive) | 0.0909 | 0.539 | 1.13 | 0.0507
COc1cccc(C)c1NC(=O)O[C@H]1[C@H](OC(=O)Nc2ccccc2)[C@@H](OC(=O)Nc2ccccc2)[C@@H](OC)O[C@@H]1CO | -0.0439 | 0.639 | 0.0811 | 1.06 | 1.48 | 1.81 | 1.46 | 0.91 (inactive) | 0.837 | 0.149 | 1.56 | 1.52 (inactive) | 0.176 (inactive) | 4.1 (inactive) | 3.36 | -0.93 (inactive) | 0.0321 | 0.902 | 1.12 | 0.0182
CCOC(=O)C[C@H]1[C@H](OC(=O)c2cc3ccccc3oc2=O)[C@@H](NC(=O)c2ccc(-c3ccccc3)cc2)c2cc(OCCCO)ccc2N1C(=O)Cc1ccc(OC)cc1 | -0.428 | 0.0922 | -0.0667 | 0.67 | 0.992 | 0.178 | 1.18 | 0.228 (inactive) | 0.494 | -0.132 | 1.2 | -0.792 (inactive) | -0.398 (inactive) | -0.077 (inactive) | 1.93 | -0.423 (inactive) | -0.212 | 0.421 | 1.11 | 0.148
COC(=O)[C@]1(Cc2ccccc2CN=[N+]=[N-])N=C(c2ccc(OCCCO)cc2)O[C@@H]1c1ccccc1N=[N+]=[N-] | 0.0455 | 0.157 | -0.0465 | -0.223 | -0.206 | 0.829 | 1.18 | 3.39 (inactive) | 0.163 | -0.266 | 0.907 | -0.267 (inactive) | -1.58 (inactive) | 36.1 (active) | 1.22 | 1.08 (inactive) | 0.0269 | 0.398 | -0.122 | -0.297
[N-]=[N+]=NCc1ccccc1[C@H]1OC(c2ccc(OCCCO)cc2)=N[C@@]1(CCS(=O)(=O)c1ccccc1)C(=O)NCCN1CCOCC1 | -0.0144 | -0.523 | 0.126 | 1.04 | 1.67 | 1.57 | 1.27 | 3.26 (inactive) | 1.16 | -0.0095 | 1.56 | 0.917 (inactive) | 0.306 (inactive) | 1.27 (inactive) | 3.5 | -0.0501 (inactive) | 0.181 | 0.0038 | 1.06 | 0.214
COC(=O)c1ccc(OC)c(/C=C\CC(OC(=O)c2ccncc2)c2ccccc2)c1 (stereo not given) | -0.273 | 0.285 | -0.107 | 0.257 | 0.481 | -0.106 | -0.0115 | -1.97 (inactive) | 0.0754 | 0.0514 | 0.264 | -2.64 (inactive) | -2.43 (inactive) | -0.0389 (inactive) | 0.179 | 1.27 (inactive) | -0.0851 | 0.66 | 0.0482 | -0.0286
